Source: ChEMBL document CHEMBL4513216, “Probing the Open Global Health Chemical Diversity Library for Multistage-Active Starting Points for Next-Generation Antimalarials” (ACS Infect Dis, 2020)
Among all 69,000 compounds or so, about 8,600 (12%) showed an effect of 50% or more. The sample as a whole holds a higher share of strong results than the screen did.

Test system: Plasmodium berghei
Assay: Screen against P. berghei liver stage (PbLuc), transformed with Luciferase, at 10uM
Type: functional, HepG2
Conditions: tested at 10 uM

| Structure (SMILES) | INHIBITION |
| --- | --- |
| Cc1ccc2c(n1)N(C)CCN(C(=O)NC1CC1)C2 | 1.28% |
| N#Cc1ccc(OCCCN2CCOC(Cn3cncn3)C2)cc1 (stereo unspecified) | 36.1% |
| CC(C)n1nc(Cn2cccc2)c2c1CN(C1CCOCC1)C2 | 23.3% |
| Cc1cccc(N2CCC3(CCCC(=O)N3)CC2)n1 | -77.4% |
| CCc1ccccc1CN1CCC(N2CCCC2=O)CC1 | -0.87% |
| CC[C@@H]1N(CC2CC2)CCC[C@]12CCC(=O)N2CCOC | 4.2% |
| CC(=O)NCCNC(=O)c1cc(C)ccc1SC1CCCC1 | 49.9% |
| CN(C)C(=O)CN1CCn2cc(Cn3cccn3)nc2C1 | 38.5% |
| O=C(NCC1CCCCC1)N1C[C@@H]2C[C@H](C(=O)N3CCCC3)[C@H](C1)O2 | 48.2% |
| CCC(C(=O)N(C)Cc1cc(-c2ccccc2)n[nH]1)n1cccn1 (stereo unspecified) | 5.11% |
| COCC(=O)N1CCN(c2ccc(C(=O)OC)cc2)CC1C (stereo unspecified) | -31.4% |
| Cc1ncncc1C(=O)N1C[C@@H]2CC[C@H]1CN(C(=O)c1ccncc1)C2 | -19.2% |
| COCc1cn(C2CCN(C(=O)Cc3ccsc3)CC2)nn1 | 34.8% |
| CCC(C)(C)NC(=O)C[S+]([O-])Cc1csc(C2CCCC2)n1 (stereo unspecified) | 63.8% |
| Cc1noc(C)c1CNC1CCN(c2ccccc2OC(F)F)C1 (stereo unspecified) | 67.4% |
| c1csc(CN2CCc3nnc(COc4cncnc4)n3CC2)c1 | 20.5% |
| Cc1cc(C(=O)NCC2CCS(=O)(=O)C2)ccc1NC(=O)c1ccco1 (stereo unspecified) | 40.2% |
| CSCC[C@H](NC(=O)CCn1ccc2c(Br)cccc21)C(=O)O | -2.13% |
| CC1CC(=O)c2cc(C(=O)N3CCc4ccccc43)c(=O)[nH]c2C1 (stereo unspecified) | 21.5% |
| Cn1nccc1-c1ncc2c(c1C(=O)O)CCN(Cc1ccccc1)C2 | 58.7% |
| N#Cc1ccc(N2CCCC(CO)(CCOc3ccccc3)C2)nc1 (stereo unspecified) | 59.1% |
| CC(C)c1cc(=O)[nH]c(-c2ccccc2CN2CCCC2C)n1 (stereo unspecified) | 31.8% |
| CC1CCN(C(=O)CSCc2nc(C3CC3)no2)CC1 | -42.2% |
| CCN(CC)C(=O)CSc1nc2cc(C)nc-2c(O)n1CC | 42.4% |
| Cc1ccc(C(=O)N2C[C@@H]3COC[C@]3(COc3cccnc3)C2)cn1 | 23.9% |
| Cc1ccnc(C(NC(=O)c2oc(C)nc2C)C2CC2)n1 (stereo unspecified) | 38.5% |
